This note sets out measurements from PubChem BioAssay (NCATS).

Inconclusive results are not listed. Unmarked numbers belong to inactive results. The call rests on the fitted dose curve; in most records, active means well fitted curve in either direction with a large enough effect (not every such curve was filed as active); inconclusive means small, poorly fitted or top-dose-only effect, or another doubt; inactive means flat fitted curve, though single readings scatter.
On the % scale 0 is the no-effect control and ±100 the full control effect.

The nature of the first assay: AP1 Signaling Pathway (AID 357).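 Further: ME-180 reporter cells stimulated with EGF at its EC50 level.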 The conditions noted are these: ME-180 (cervical carcinoma) AP-1-bla reporter, EGF-induced, beta-lactamase ratio, 5 h; at 17.2 µM (top of the series) unless noted. In a few lines: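 In this screen, ME-180 cells in Opti-MEM with 0.5% dialyzed FBS received EC50 EGF and compound titrations for 5 h. AP-1 reporter beta-lactamase was detected via CCF4 ratio, giving AC50 for positive and negative modulators.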
Turning to `C=C(C)C1Cc2c(C)nn(-c3nc(C)cc(C)n3)c2C1` (stereo not drawn), the activity change, negative = inhibition is -4.28%.

For `CCOC(=O)c1cc2c(=O)n3cccc(C)c3nc2n(Cc2cccnc2)c1=N`, the activity change, negative = inhibition was 13.7%.

For `CN(C)/C=C1\N=C(c2cccs2)OC1=O`, the activity change, negative = inhibition is 4.03%.

With `COc1ccccc1Cn1c2nc3ccccc3nc2c2c(=O)n(CC(C)C)cnc21`, the activity change, negative = inhibition is -14.3%.

On to `O=C(CNC1=NCCC1)c1ccc2c(c1)OCCO2`, for which the activity change, negative = inhibition is 5.51%.

As to `COc1cccc(C2/C(=C(/O)c3cnn(-c4ccccc4)c3C)C(=O)C(=O)N2CCN(C)C)c1OC` (stereo not drawn), the activity change, negative = inhibition is -4.08%.

With `Clc1ccc(COc2ccccn2)c(Cl)c1`, the activity change, negative = inhibition is 10%.

As to `CCCNC1=C(C)C(=O)CC1`, the activity change, negative = inhibition is 11.1%.

For `Cc1nc(N2CCOCC2)c(C#N)c2c1COC(C)(C)C2`, the activity change, negative = inhibition was 0.635%.

As to `COc1ccc(C(=O)N2CCC(N3CCN(c4ccccc4)CC3)CC2)cc1OC`, the activity change, negative = inhibition is 11.1%.

Regarding `COc1ccc(CNC(=O)[C@H](C)NC(=O)C2CCN(S(=O)(=O)c3ccc(C)cc3)CC2)cc1`, the activity change, negative = inhibition is 0.123%.

Consider `Cc1cc(C)c(C#N)c(SCC(=O)NC2CC2)n1`, for which the activity change, negative = inhibition was 5.34%.

For `CC1(C2(O)CC(c3ccccc3)ON2)CCCCC1` (stereo not drawn), the activity change, negative = inhibition was 11.4%.

For `CCOC(=O)CNC(=O)CCCCCC(=O)NCC(=O)OCC`, the activity change, negative = inhibition is 7.11%.

Regarding `Clc1cccc(-c2nn3c(COc4ccccc4)nnc3s2)c1`, the activity change, negative = inhibition is 6.46%.

Consider `CCN1C(=O)CC(N2CCN(c3ccc(OC)cc3)CC2)C1=O` (stereo not drawn), for which the activity change, negative = inhibition is 7.27%.

On to `CC(C)C1Cc2c(C#N)c(N)sc(=S)c2CO1` (stereo not drawn), for which the activity change, negative = inhibition is -19.3%.

For the compound `COc1ccc(N2C(=O)CC(N(Cc3ccc(S(N)(=O)=O)cc3)C(C)=O)C2=O)cc1` (stereo not drawn), the activity change, negative = inhibition was 5.04%.

For `N#Cc1c(N2CCOCC2)nc(-c2ccco2)c2c1CCCC2`, the activity change, negative = inhibition is 2.51%.

As to `Cc1ccc(-c2nn(C)c(=O)c3ccccc23)cc1CNC(=O)CSc1nc2ccccc2o1`, the activity change, negative = inhibition was -10.6%.

Take `Cn1c(=O)c2c(nc(Br)n2CCSc2ncccn2)n(C)c1=O`: the activity change, negative = inhibition was 10.3%.

Turning to `CCCCCC(=O)N1CC2(CC)CN(C(=O)CCCCC)CC(CC)(C1)C2=O`, the activity change, negative = inhibition is -3.04%.

For the compound `Cn1c(SCC(=O)N2CCOCC2)nnc1-c1cccc(NC(=O)c2ccccc2F)c1`, the activity change, negative = inhibition was -25.9%.

A short description of another assay: NFAT Signaling Pathway (AID 444).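 Further: carbachol stimulus at about its EC50 of 1 µM final.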 Particulars: Jurkat NFAT-bla M1, carbachol, beta-lactamase ratio, 5 h; at 17.2 µM (top of the series) unless noted. In a few lines:
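Read-out: CCF4 FRET ratio (460 nm/530 nm) after 1 h RT dye loading, used for %activity and AC50 from titration series. Cells: Jurkat NFAT-β-lactamase/M1 line, treated with compound plus 1 uM carbachol for 5 h, 37 °C.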
On to `COc1ccccc1C1/C(=C(/O)c2ccc(C)cc2)C(=O)C(=O)N1CCN1CCOCC1` (stereo not drawn), for which the activity change, negative = inhibition is 19.8%.

Consider `CN1CCc2c(n(CC(O)CN3C(=O)c4ccccc4S3(=O)=O)c3ccccc23)C1=O` (stereo not drawn), for which the activity change, negative = inhibition was 6.52%.

With `COc1ccc(CN(C)CCc2ccccn2)c(OC)c1OC`, the activity change, negative = inhibition was -17.4%.

Turning to `CCN(CC)S(=O)(=O)c1ccc2c(c1)c(C(=O)O)cn2C`, the activity change, negative = inhibition was -1.02%.

Turning to `N#Cc1nc(-c2ccc(F)cc2)oc1N1CCCC1`, the activity change, negative = inhibition is -1.86%.

For `Cc1nc(SCC(=O)Nc2ccc3c(c2)OCO3)c(C#N)c2c1CCCC2`, the activity change, negative = inhibition is -1.28%.

For the compound `CC1(C)Cc2ccccc2-c2c1c(=O)n(-c1ccccc1)c1nnnn21`, the activity change, negative = inhibition is -24.9%.

Consider `O=C(Nc1ccccn1)c1ccc(=O)[nH]n1`, for which the activity change, negative = inhibition was 0.366%.

With `CCSc1nnc(NC(=O)NCC(F)(F)F)s1`, the activity change, negative = inhibition was 2.76%.

As for `CCOc1ccc2nc(NC(NC(C)=O)(C(=O)OC)C(F)(F)F)sc2c1` (stereo not drawn), the activity change, negative = inhibition is 0.18%.

Regarding `CCSc1nc(N)c2c3c(sc2n1)CCC3`, the activity change, negative = inhibition was -2.96%.

On to `COc1ccccc1C1(CC(=O)N2CCOCC2)CCOC(C(C)C)C1` (stereo not drawn), for which the activity change, negative = inhibition is 13.2%.

Regarding `O=CNC(=O)c1ccccc1C(=O)O`, the activity change, negative = inhibition was 3.48%.

In the case of `CCOC(=O)c1c(C)n(C)c2ccc(OC)c(NC(=O)c3cccs3)c12`, the activity change, negative = inhibition is 5.2%.

In the case of `CCOC(=O)c1ccc(NC(=O)COc2ccccc2OC)cc1`, the activity change, negative = inhibition is 0.388%.

With `CCCCn1c2nc3ccccc3nc2c2c(=O)n(CC(C)C)cnc21`, the activity change, negative = inhibition is -20.4%.

`CCCSc1nc(C)c(CC(=O)OCC)c(=O)[nH]1`: the activity change, negative = inhibition was -4.22%.

For the compound `C=C(C)C1Cc2c(C)nn(-c3nc(C)cc(C)n3)c2C1` (stereo not drawn), the activity change, negative = inhibition was 10.4%.

As to `CCOC(=O)c1cc2c(=O)n3cccc(C)c3nc2n(Cc2cccnc2)c1=N`, the activity change, negative = inhibition is -26.5%.

In the case of `CN(C)/C=C1\N=C(c2cccs2)OC1=O`, the activity change, negative = inhibition was 6.03%.

Regarding `COc1ccccc1Cn1c2nc3ccccc3nc2c2c(=O)n(CC(C)C)cnc21`, the activity change, negative = inhibition was 4.7%.

Regarding `O=C(CNC1=NCCC1)c1ccc2c(c1)OCCO2`, the activity change, negative = inhibition was -10.1%.

For `COc1cccc(C2/C(=C(/O)c3cnn(-c4ccccc4)c3C)C(=O)C(=O)N2CCN(C)C)c1OC` (stereo not drawn), the activity change, negative = inhibition was 5.52%.

Take `Clc1ccc(COc2ccccn2)c(Cl)c1`: the activity change, negative = inhibition was -8.68%.

On to `CCCNC1=C(C)C(=O)CC1`, for which the activity change, negative = inhibition is -5.45%.

Turning to `Cc1nc(N2CCOCC2)c(C#N)c2c1COC(C)(C)C2`, the activity change, negative = inhibition was 2.49%.

For the compound `COc1ccc(C(=O)N2CCC(N3CCN(c4ccccc4)CC3)CC2)cc1OC`, the activity change, negative = inhibition is 20.4%.

`COc1ccc(CNC(=O)[C@H](C)NC(=O)C2CCN(S(=O)(=O)c3ccc(C)cc3)CC2)cc1`: the activity change, negative = inhibition was 0.0617%.

With `Cc1cc(C)c(C#N)c(SCC(=O)NC2CC2)n1`, the activity change, negative = inhibition is -3.32%.

For the compound `CC1(C2(O)CC(c3ccccc3)ON2)CCCCC1` (stereo not drawn), the activity change, negative = inhibition was -10.5%.

Take `CCOC(=O)CNC(=O)CCCCCC(=O)NCC(=O)OCC`: the activity change, negative = inhibition is 1.76%.

`Clc1cccc(-c2nn3c(COc4ccccc4)nnc3s2)c1`: the activity change, negative = inhibition was -0.831%.

Take `CCN1C(=O)CC(N2CCN(c3ccc(OC)cc3)CC2)C1=O` (stereo not drawn): the activity change, negative = inhibition was 1.19%.

For the compound `CC(C)C1Cc2c(C#N)c(N)sc(=S)c2CO1` (stereo not drawn), the activity change, negative = inhibition is -23.4%.

In the case of `COc1ccc(N2C(=O)CC(N(Cc3ccc(S(N)(=O)=O)cc3)C(C)=O)C2=O)cc1` (stereo not drawn), the activity change, negative = inhibition is -2.46%.

Take `N#Cc1c(N2CCOCC2)nc(-c2ccco2)c2c1CCCC2`: the activity change, negative = inhibition was 4.52%.

`Cc1ccc(-c2nn(C)c(=O)c3ccccc23)cc1CNC(=O)CSc1nc2ccccc2o1`: the activity change, negative = inhibition is -12.2%.

In the case of `Cn1c(=O)c2c(nc(Br)n2CCSc2ncccn2)n(C)c1=O`, the activity change, negative = inhibition was 8.82%.

For the compound `CCCCCC(=O)N1CC2(CC)CN(C(=O)CCCCC)CC(CC)(C1)C2=O`, the activity change, negative = inhibition is -17.5%.

`Cn1c(SCC(=O)N2CCOCC2)nnc1-c1cccc(NC(=O)c2ccccc2F)c1`: the activity change, negative = inhibition was -5.78%.
